Calls of active or inactive are those of the source. A call without a number means that no potency is given here. The call rests on the fitted dose curve.

This test in a line: G protein-coupled receptor (GPCR) small molecule agonists, calcium flux assay: HEK293 wild type cell line counter screen (AID 1920065). To be noted: HEK293 WT calcium flux, fluorescence, agonist mode; series mostly up to 57.6 µM. An excerpt: U.S. Tox21 Program National Center for Advancing Translational Sciences [NCATS] Division of Preclinical Innovation [DPI] U.S. Environmental Protection Agency [EPA] National Institutes of Environmental Health Sciences [NIEHS] National Toxicology Program [NTP] U.S. Food and Drug Administration [FDA] Assay overview: The increased intracellular calcium release that occurred upon G protein-coupled receptor (GPCR) activation led to the frequent use of calcium flux assays to detect GPCR activation. For the purpose of studying and screening compounds that may activate GPCR, receptor-overexpressing models were typically generated using Hek293 wild-type (WT) cells. In order to eliminate the compounds that may have induced calcium release for non-specific activation, a counter-assay utilizing calcium flux on Hek293 WT cells was performed. The data were formulated in order to serve as a control for any calcium flux detection utilizing Hek293 cells with either GPCR overexpression or gene modification. The procurement of Hek293 WT cells from ATCC. Fluorescence intensity can be utilized to determine the activation of the compound in a calcium flux assay. As a counter control, this cell line was utilized to screen the Tox21 10K compound library.
Assay Protocol Summary: Hek293 cells were dispensed at 1500cells/4uL/well in 1536-well black wall/clear bottom plates using a multidrop dispenser. After the assay plates were incubated at a 37 C/5% CO2 incubator for 18 hours, 4 uL of Calcium Dye Solution was added to each well. The plates were incubated at 37 C for 1 hour. For agonist mode, 23 nL of compounds dissolved in DMSO, positive control (ATP) or DMSO only was transferred to the assay plate by a pin tool station. The fluorescence intensity in the plates was measured using FDSS 7000EX kinetic plate reader with a filter set of Ex/Em=480/540 for 3 min at 1 sec intervals. Each test compound was measured at 15 concentrations and in triplicates.
(In general: A change in cytosolic calcium serves as a functional read-out for many receptors and channels.)
Regarding `CO[Si](CCCCl)(OC)OC`, the Potency entry is “inactive”.

As to `O=C(C(=O)c1ccccc1)c1ccccc1`, the Potency entry was “inactive”.

In the case of `CC(=O)c1cc(C)oc1C`, the Potency result was “inactive”.

For `O=C(O)c1ccc(CO)o1`, the Potency entry is “inactive”.

As to `CCCCCCCCCCCCCCCCCCOCC(O)CO` (stereo not given), the Potency entry is “inactive”.

Regarding `CCCCCCCCS(=O)(=O)Cl`, the Potency entry was “inactive”.

Consider `O=Cc1ccc(C(=O)O)cc1`, for which the Potency result was “inactive”.

For `O=C1OC(CN2CCOCC2)CN1/N=C/c1ccc([N+](=O)[O-])o1` (stereo not given), the Potency entry is “inactive”.

`CC(C)c1ccc2c(C(C)C)cc(C(C)C)c(S(=O)(=O)O)c2c1`: the Potency entry is “inactive”.

Turning to `O=C(O)CCc1ccccc1`, the Potency entry was “inactive”.

For `CC(=O)/C=C/C1C(C)=CCC(C)C1(C)C` (stereo not given), the Potency result was “inactive”.

As to `NCCNCCNCCN`, the Potency result was “inactive”.

`O=Nc1ccc(Nc2ccccc2)cc1`: the Potency entry is “inactive”.

For `CCCCCCOCCOCCO`, the Potency entry is “inactive”.

On to `C1CCCCC1`, for which the Potency result is “inactive”.

`COc1c2ccoc2cc2oc(=O)ccc12`: the Potency result was “inactive”.

As to `CCC(C)C(=O)OCCc1ccccc1` (stereo not given), the Potency result was “inactive”.

For the compound `CCCCc1ccc2cccc(S(=O)(=O)O)c2c1`, the Potency result was “inactive”.

With `CC(=O)[C@@]1(O)CC[C@H]2[C@@H]3CCC4=CC(=O)CC[C@]4(C)[C@H]3CC[C@@]21C`, the Potency entry is “inactive”.

Regarding `CNC(=O)NC`, the Potency entry was “inactive”.

Consider `NC(=O)C1CO1` (stereo not given), for which the Potency result was “inactive”.

Turning to `C=CC(=O)O[C@H]1C[C@@H]2CC[C@@]1(C)C2(C)C`, the Potency result is “inactive”.

Consider `CCOC(=O)c1ccc(OCCN2C[C@H](O)[C@@H](O)[C@H](O)[C@H]2CO)cc1`, for which the Potency entry is “inactive”.

For the compound `O=C1CC(c2ccc(Cl)cc2)CC(=O)N1`, the Potency entry is “inactive”.

On to `CC(=O)OC/C=C/c1ccccc1`, for which the Potency result was “inactive”.

For `Cc1ccc(N=Nc2c(O)ccc3ccccc23)c(C)c1`, the Potency entry is “inactive”.

For `CCCCCCCCCCCC(=O)N(C)CC(=O)O`, the Potency result is “inactive”.

As to `CCCN[C@H]1CCc2nc(N)sc2C1`, the Potency result is “inactive”.

On to `CC(C#N)(CCC(=O)O)N=NC(C)(C#N)CCC(=O)O` (stereo not given), for which the Potency result was “inactive”.

For `CCCCCCCN`, the Potency result was “inactive”.

With `C=C(C)C(=O)OCCC(C)OC(=O)C(=C)C` (stereo not given), the Potency entry is “inactive”.

With `Clc1ccc2c(c1)C(N1CCNCC1)=Nc1ccccc1O2`, the Potency result is “inactive”.

In the case of `CCCCCC/C=C/C(=O)OC`, the Potency entry was “inactive”.

Regarding `CCOC(=O)c1ccc(C)cc1`, the Potency entry is “inactive”.

As for `CC(C)(C)c1ccc(O)c(C(C)(C)C)c1`, the Potency result was “inactive”.

Regarding `Nc1cc(=O)[nH]c(N)n1`, the Potency entry is “inactive”.

`CC(=O)N[C@H]1[C@H]([C@H](O)[C@H](O)CO)OC(C(=O)O)=C[C@@H]1N=C(N)N`: the Potency entry is “inactive”.

For the compound `Cc1ccc(C(C)NC(=O)[C@@H](NC(=O)OC(C)C)C(C)C)cc1` (stereo not given in full), the Potency entry is “inactive”.

As for `CCCC(=O)Nc1ccc(O)c(C(C)=O)c1`, the Potency entry was “inactive”.

For the compound `O=C1c2ccccc2C(=O)C1c1ccc2cc(S(=O)(=O)O)cc(S(=O)(=O)O)c2n1`, the Potency entry was “inactive”.

The record behind these values is PubChem BioAssay (Tox21).
